According to PubChem BioAssay AID588855 (National Center for Advancing Translational Sciences (NCATS), 2011):
Hit rate of the full screen: of about 410,000 compounds, about 5,000 (1.2%) were called active. Roughly 13% stayed inconclusive and do not appear here. The call rests on the fitted dose curve; in most records, active means well fitted inhibition curve with a large enough effect; inconclusive means small, poorly fitted or top-dose-only effect; inactive means no such curve, though single readings can be large or run the other way. What follows is part of a selection rich in actives, with near analogues and random picks from the rest.

Test: qHTS for Inhibitors of TGF-b; further: nearly all actives have a fitted effect of over 65% in size
Conditions: HepG2 CAGA-GFP TGF-b/SMAD3 reporter, GFP fluorescence, 18 h, TGF-beta stimulated, 500 pg/mL final; series mostly up to 46.1 µM; activity, negative = inhibition: at the top concentration
Summary of the method: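 HEPG2 CAGA-GFP cells (1000/well, DMEM with 1% FBS) were pre-incubated 2 h at 37 degrees C, given compound by pin tool, then stimulated with TGF-beta at 500 pg/mL final for 18 h before per-cell GFP fluorescence imaging.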
On the % scale 0 is the no-effect control and ±100 the full control effect; potency means the concentration at half of the fitted maximal effect.

Row | Compound | activity, negative = inhibition | Potency
1 | CNC(=O)c1csc(-c2ccccc2)n1 | 7.68% (inactive) | –
2 | Cc1cc(C)cc(NC(=O)CSc2oc(-c3ccccc3)nc2S(=O)(=O)c2ccc(Cl)cc2)c1 | 4.95% (inactive) | –
3 | Cc1oc(-c2ccccc2F)nc1CN1CCC(C(=O)NCCc2ccc(Cl)cc2)CC1 | -29% (inactive) | –
4 | COc1ccccc1CSc1ncc(-c2ccc([N+](=O)[O-])cc2)[nH]1 | – | 12.6 µM (active)
5 | CCOc1ccc(NC(=O)CC2C(=O)N(c3cccc(OC)c3)C(=O)N2C2CCCCC2)cc1 (centres undefined) | -13.9% (inactive) | –
6 | CC(C)C(=O)NC(NC(=S)NC1CCS(=O)(=O)C1)C(Cl)(Cl)Cl (centres undefined) | -5.61% (inactive) | –
7 | Cc1ccc(C)c(S(=O)(=O)n2nc(C)c(S(=O)(=O)N3CCC(C)CC3)c2C)c1 | 1.69% (inactive) | –
8 | Cc1ccc(S(=O)(=O)NCc2nc3nc(C)cc(C)n3n2)cc1 | 18.1% (inactive) | –
9 | O=C1c2ccccc2C(=O)N1c1ccc(S(=O)(=O)N2CCOCC2)c2ccccc12 | 3.68% (inactive) | –
10 | CCCCCCC1(C)NC(c2ccc3c(c2)OCO3)=CC(c2ccccc2O)N1 (centres undefined) | -2.64% (inactive) | –
11 | Cc1ccc(-c2nnc(Nc3cccc(Br)c3)c3ccccc23)cc1S(=O)(=O)NCC1CCCO1 (centres undefined) | -2.65% (inactive) | –
12 | Cc1cccc(C)c1NC(=O)C(Cl)C(=O)c1ccccc1 (centres undefined) | – | 11.2 µM (active)
13 | COc1ccc(NC(=O)CSc2nc3ncccc3[nH]2)c(OC)c1 | 11.2% (inactive) | –
14 | Cc1ccc(NC(=O)NNC(=O)c2sccc2-n2cccc2)cc1 | 19.4% (inactive) | –
15 | Cc1nnc(SC(C(=O)c2ccccc2)c2ccccc2)[nH]c1=O (centres undefined) | 1.93% (inactive) | –
16 | Cc1cccc(CN2CCN(C3CN(Cc4ccccc4)S(=O)(=O)C3)CC2)c1 (centres undefined) | -23.2% (inactive) | –
17 | COc1ccc(C2(O)C(=O)Nc3ccccc32)cc1 (centres undefined) | -0.596% (inactive) | –
18 | Oc1c(Cl)cc(Cl)c(Cl)c1Cc1c(O)c(Cl)cc(Cl)c1Cl | – | 5.62 µM (active)
19 | Cc1ccccc1S(=O)(=O)NC(=O)C1(C)CCN1C(=O)Cc1ccc(Cl)cc1Cl (centres undefined) | 1.16% (inactive) | –
20 | Cc1nnc(NCc2ccccc2)c2c1nnn2Cc1ccc(F)cc1 | 5.18% (inactive) | –
21 | CN(C)c1ccc(/C=C/c2c3ccccc3nc3ccccc23)cc1 | -19.8% (inactive) | –
22 | Cc1ccc(C(=O)Nc2ccc(OCc3cc(=O)n4c5c(sc4n3)CCCC5)cc2)cc1 | 3.16% (inactive) | –
23 | COc1ccccc1N1CCN(C2C(=O)c3ccccc3N2C(C)=O)CC1 (centres undefined) | 0% (inactive) | –
24 | COc1cc(CC(=O)Nc2nc(-c3ccc(F)c(F)c3)cs2)cc(OC)c1OC | – | 11.2 µM (active)
25 | COc1ccc(/C=C/C(=O)Nc2ccc(C)cc2)cc1S(=O)(=O)N1CCOCC1 | -22.4% (inactive) | –

Row | Compound | activity, negative = inhibition | Potency
26 | COc1ccccc1NC(=O)c1oc2ccccc2c1NC(=O)C(C)C | -0.0648% (inactive) | –
27 | O=c1[nH]c(CCl)nc2cc(-c3ccc(Cl)cc3)sc12 | – | 5.01 µM (active)
28 | CCN(CC)c1ccc(/C=C/c2c(C)cnc3ccc(C)cc23)cc1 | -5.97% (inactive) | –
29 | Cc1ccc(S(=O)(=O)N(CC(=O)N/N=C/c2ccc(F)cc2)c2cccc3cccnc23)cc1 | -1.79% (inactive) | –
30 | O=C(CSc1nc2nccnc2c(=O)n1CCc1c[nH]c2ccccc12)Nc1ccccc1F | -19.6% (inactive) | –
31 | CCOC(=O)Nc1ccc2c(c1)N(C(=O)CCCl)c1ccccc1[S@]2=O | – | 7.08 µM (active)
32 | Cc1csc[n+]1CCC1CCCCC1 | 0.0338% (inactive) | –
33 | COc1ccccc1-n1nnnc1S(=O)(=O)Cc1ccc(Cl)cc1 | – | 7.08 µM (active)
34 | CCOc1ccc(NC(=O)c2c(NC(=O)Cc3ccccc3)sc3c2CCCCC3)cc1 | -10.5% (inactive) | –
35 | C/C(=N/Nc1ccc(Cl)cc1)c1cnnc(-c2ccccc2)n1 | 0.78% (inactive) | –
36 | COC(=O)c1cccc(Cn2nnc3sc4c(c3c2=O)CCC(C(C)(C)C)C4)c1 (centres undefined) | 2.33% (inactive) | –
37 | Cc1onc(-c2c(F)cccc2Cl)c1C(=O)Nc1cccc(S(=O)(=O)N2CCCCC2)c1 | 5.34% (inactive) | –
38 | Cc1ccc(N2CC(C(=O)Nc3ccc(N(C)C)cc3)CC2=O)cc1Cl (centres undefined) | 0.536% (inactive) | –
39 | COc1ccc(/C=C/C(=O)c2ccc(NS(=O)(=O)c3ccc(C)cc3)cc2)cc1O | – | 12.6 µM (active)
40 | CCc1nc2c(OCc3cccc(OC)c3)cccn2c1N(C)C(=O)C(C)C | -1.92% (inactive) | –
41 | O=C(Nc1cccc(F)c1)NC1CCCCCCC1 | 0% (inactive) | –
42 | Cc1ccc(CCNC(=O)Cn2c(-c3cccs3)cc3cc(F)ccc32)cc1 | -3.68% (inactive) | –
43 | CN(CCC#N)c1ccc(C=O)cc1 | -3.73% (inactive) | –
44 | O=C(Nc1ccc(Cl)cc1)Nc1nnc(/C=C/c2ccccc2)s1 | – | 7.08 µM (active)
45 | COc1ccc(NC(=O)c2sc3nc(-c4cc5cccc(OC)c5oc4=O)[nH]c(=O)c3c2C)cc1 | -21.6% (inactive) | –
46 | Cc1ccc(C(=O)Nc2ccccc2F)cc1S(=O)(=O)N1CCOCC1 | 10.2% (inactive) | –
47 | N=C1C(c2nc3ccccc3s2)=C(O)CN1NC(=O)c1ccc([N+](=O)[O-])cc1 | – | 7.08 µM (active)
48 | Cc1ccc(C(=O)/C=C/Nc2ccc(S(=O)(=O)Nc3onc(C)c3C)cc2)cc1 | 0% (inactive) | –
49 | CN(C)C1=C2C=CC=CC2/C(=C2/C=Cc3ccccc32)C=C1 (centres undefined) | 4.43% (inactive) | –
